Laboratory results: PubChem BioAssay AID1159580 (chemical genetic matrix, 2015)
“And” between values parts separate entries of the source, which are not always exact repeats. Equal values may be shown once. Out of some 5,500 compounds screened, about 2,000 (36%) were called active. Not shown: some 18% with an inconclusive outcome. Cut-off read from the data, not from the text of the source: active = normalized growth mostly below about 0.91 (no sharp cut-off); inconclusive = no clear call, values can overlap the other calls; inactive = mostly above about 0.92. Some of the results follow.

Assay: chemical genetic growth profiling, strain panel (AID 1159580);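 note: tested at 20 µM; growth read once vehicle control cultures reached saturation at 30 °C; 1 = growth at the plate median or of vehicle wells; lower values mean less growth of the strain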
Details: S. cerevisiae deletion strains, growth OD

Measured: normalized growth

CCC(=O)O[C@H]1CCC2C3CCc4cc(O)ccc4C3CC[C@@]21C (stereo partly drawn)
active: locus YAL013W, strain DEP1, stronger effect = lower value 0.7 | locus YDL074C, strain BRE1, stronger effect = lower value 0.447 | locus YDR159W, strain sac3, stronger effect = lower value 0.596 | locus YDR195W, strain ref2 0.209 | locus YDR392W, strain spt3, stronger effect = lower value 0.531 | locus YER155C, strain BEM2, stronger effect = lower value 0.295 | locus YGR229C, strain SMI1, stronger effect = lower value 0.584 | locus YHR079C, strain IRE1, stronger effect = lower value 0.538 | locus YJL095W, strain BCK1, stronger effect = lower value 0.756 and 0.227 | locus YJL129C, strain trk1, stronger effect = lower value 0.814 | locus YJL164C, strain tpk1, stronger effect = lower value 0.904
0.968 (inactive) and 0.298 (active): locus YHR030C, strain SLT2, stronger effect = lower value
inactive: locus YAL021C, strain ccr4, stronger effect = lower value 0.97 | locus YAL026C, strain drs2, stronger effect = lower value 1 | locus YAL030W, strain snc1, stronger effect = lower value 0.988 | locus YBL061C, strain skt5, stronger effect = lower value 0.98 | locus YBR009C, strain hhf1, stronger effect = lower value 0.957 | locus YBR021W, strain FUR4, stronger effect = lower value 0.908 | locus YBR023C, strain chs3, stronger effect = lower value 0.981 | locus YBR171W, strain sec66, stronger effect = lower value 0.997 | locus YBR229C, strain ROT2, stronger effect = lower value 0.999 | locus YBR231C, strain swc5, stronger effect = lower value 0.974 | locus YBR279W, strain paf1, stronger effect = lower value 1 | locus YCL011C, strain gbp2, stronger effect = lower value 0.962 | locus YCL016C, strain dcc1, stronger effect = lower value 0.992 | locus YCL029C, strain bik1, stronger effect = lower value 0.994 | locus YCL061C, strain MRC1, stronger effect = lower value 0.991 | locus YCL069W, strain vba3, stronger effect = lower value 0.997 | locus YCR088W, strain abp1, stronger effect = lower value 0.991 | locus YDL005C, strain med2, stronger effect = lower value 0.966 | locus YDL035C, strain GPR1, stronger effect = lower value 0.975 | locus YDL040C, strain nat1, stronger effect = lower value 1 | locus YDL101C, strain DUN1, stronger effect = lower value 0.951 | locus YDL134C, strain PPH21, stronger effect = lower value 0.956 | locus YDL185W, strain tfp1, stronger effect = lower value 1.01 | locus YDL192W, strain arf1, stronger effect = lower value 1.01 | locus YDR001C, strain nth1, stronger effect = lower value 0.994 | locus YDR069C, strain doa4, stronger effect = lower value 0.97 | locus YDR101C, strain arx1, stronger effect = lower value 0.986 | locus YDR137W, strain rgp1, stronger effect = lower value 0.854 | locus YDR150W, strain NUM1, stronger effect = lower value 1 | locus YDR162C, strain NBP2, stronger effect = lower value 0.993 | locus YDR297W, strain sur2, stronger effect = lower value 0.989 | locus YDR318W, strain mcm21, stronger effect = lower value 1 | locus YDR334W, strain swr1, stronger effect = lower value 0.962 | locus YDR335W, strain msn5, stronger effect = lower value 0.99 | locus YDR388W, stronger effect = lower value 0.987 | locus YDR502C, strain sam2, stronger effect = lower value 0.997 | locus YEL003W, strain gim4, stronger effect = lower value 0.984 | locus YEL037C, strain rad23, stronger effect = lower value 0.995 | locus YEL061C, strain CIN8 (second series), stronger effect = lower value 0.969 | locus YEL061C, strain CIN8, stronger effect = lower value 0.999 | locus YER015W, strain faa2, stronger effect = lower value 0.988 | locus YER016W, strain bim1, stronger effect = lower value 0.996 | locus YER110C, stronger effect = lower value 1.02 | locus YER111C, strain swi4, stronger effect = lower value 0.974 | locus YER155C, strain BEM2 (second series), stronger effect = lower value 0.988 | locus YER167W, strain BCK2, stronger effect = lower value 0.933 | locus YFR010W, strain ubp6, stronger effect = lower value 0.956 | locus YGL078C, strain dbp3, stronger effect = lower value 1.01 | locus YGL086W, strain mad1, stronger effect = lower value 0.985 | locus YGL167C, strain pmr1, stronger effect = lower value 0.98 | locus YGL173C, strain kem1, stronger effect = lower value 0.986 | locus YGL227W, strain vid30, stronger effect = lower value 0.976 | locus YGL240W, strain doc1, stronger effect = lower value 0.972 | locus YGL248W, strain PDE1, stronger effect = lower value 0.961 | locus YGL253W, strain hxk2, stronger effect = lower value 1 | locus YGR135W, strain pre9, stronger effect = lower value 1.01 | locus YGR252W, strain gcn5, stronger effect = lower value 0.973 | locus YHR013C, strain ard1, stronger effect = lower value 0.885 | locus YHR027C, strain rpn1, stronger effect = lower value 0.992 | locus YHR079C, strain IRE1 (second series), stronger effect = lower value 1.01 | locus YHR094C, strain hxt1, stronger effect = lower value 0.997 | locus YHR129C, strain ARP1, stronger effect = lower value 0.932 | locus YHR142W, strain chs7, stronger effect = lower value 0.931 | locus YHR200W, strain rpn10, stronger effect = lower value 1.01 | locus YIL066C, strain RNR3, stronger effect = lower value 0.927 | locus YIL073C, strain SPO22, stronger effect = lower value 0.781 | locus YIL125W, strain kgd1, stronger effect = lower value 1 | locus YIR030C, strain dcg1, stronger effect = lower value 1 | locus YJL092W, strain hpr5, stronger effect = lower value 0.984 | locus YJL095W, strain BCK1 (second series), stronger effect = lower value 0.996 | locus YJL115W, strain asf1, stronger effect = lower value 0.988 | locus YJL134W, strain LCB3, stronger effect = lower value 0.993 | locus YJL154C, strain vps35, stronger effect = lower value 0.995 | locus YJL166W, strain qcr8, stronger effect = lower value 0.989 | locus YJL168C, strain set2, stronger effect = lower value 1 | locus YJL187C, strain SWE1 (second series), stronger effect = lower value 0.925
